# Values joined by “and” are separate entries in the source; they are usually repeats but may differ in a detail not shown here. Identical values can stand only once. Records with an inconclusive call do not appear. Entries that show only a call come without a potency. A structure can be active in one record and inactive in another. Active and inactive are the calls of the source. Calls come from the whole dose curve; as a rule, active = well fitted curve in the direction sought with a large enough effect; inconclusive = small, poorly fitted or top-dose-only effect, or another doubt; inactive = no such curve, though single readings can be large; an effect the other way counts as inactive or inconclusive.
# What was measured:
# [1] = Viability qHTS for spleen associated tyrosine kinase inhibitor (SYKi) naive MV4-11 cells (AID 1963823); note: nearly all actives have a fitted effect of over 40% in size
# Procedure, shortened: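 Read-out: CellTiter-Glo luminescence. Exposure: 72 hr, 37 C, 5% CO2, 95% humidity. Cells: MV4-11 without SYK inhibitor history, 500/well, qHTS format.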
# [2] = Viability qHTS for spleen associated tyrosine kinase inhibitor (SYKi) drug resistant MV4-11 cells (AID 1963824); note: nearly all actives have a fitted effect of over 35% in size
# Procedure, shortened: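 CellTiter-Glo luminescence, read 10 min after reagent addition, reports viability after a 72 hr compound exposure. Cells are an MV4-11 line made resistant to SYK inhibition, seeded at 500 per well onto compound-containing plates.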
# [3] = Quantitative highthroughput screen to assess conditional lethalithy of NOMO1 cells grown in RPMI1640 with untreated serum (RPMI+s) (AID 1963876); note: nearly all actives have a fitted effect of over 35% in size
# Procedure, shortened: (§1)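 Each medium arm—HPLM with 10% dialyzed FBS, or RPMI1640 with 5 mM glucose and 10% untreated or dialyzed FBS—was screened against an 11-point, 3-fold compound titration for 48 h at 37 °C, with CellTiter-Glo luminescence as endpoint.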
# [4] = Quantitative highthroughput screen to assess conditional lethalithy of NOMO1 cells grown in RPMI1640 with dialyzed fetal bovine serum (RPMI+ds) (AID 1963877); note: nearly all actives have a fitted effect of over 30% in size; for Viability: series mostly up to about 46 µM
# Procedure, shortened: as §1
# [5] = Quantitative highthroughput screen to assess conditional lethalithy of NOMO1 cells grown in Human Plasma-Like Medium with dialyzed fetal bovine serum (HPLM+ds) (AID 1963878); note: nearly all actives have a fitted effect of over 35% in size
# Procedure, shortened: as §1
# [6] = Quantitative highthroughput screen to assess conditional lethalithy of P12 Ichikawa cells grown in Human Plasma-Like Medium with dialyzed fetal bovine serum (HPLM+ds) (AID 1963879); conditions: Potency: viability; note: nearly all actives have a fitted effect of over 35% in size; for Viability: series mostly up to about 46 µM
# Procedure, shortened: as §1
# [7] = Quantitative highthroughput screen to assess conditional lethalithy of P12 Ichikawa cells grown in RPMI1640 with dialyzed fetal bovine serum (RPMI+ds) (AID 1963880); conditions: Potency: P12-Ichikawa viability; note: nearly all actives have a fitted effect of over 35% in size
# Procedure, shortened: as §1
# [8] = Quantitative highthroughput screen to assess conditional lethalithy of P12 Ichikawa cells grown in RPMI1640 with untreated serum (RPMI+s) (AID 1963881); conditions: Potency: viability; note: nearly all actives have a fitted effect of over 35% in size; for Viability: series mostly up to about 46 µM
# Procedure, shortened: as §1
# [9] = Quantitative highthroughput screen to assess conditional lethalithy of SEM cells grown in Human Plasma-Like Medium with dialyzed fetal bovine serum (HPLM+ds) (AID 1963882); note: nearly all actives have a fitted effect of over 35% in size; for Viability: series mostly up to about 46 µM
# Procedure, shortened: as §1
# [10] = Quantitative highthroughput screen to assess conditional lethalithy of SEM cells grown in RPMI1640 with unreated serum (RPMI+s) (AID 1963883); note: nearly all actives have a fitted effect of over 35% in size
# Procedure, shortened: as §1
# [11] = Quantitative highthroughput screen to assess conditional lethalithy of SEM cells grown in RPMI1640 with dialyzed fetal bovine serum (RPMI+ds) (AID 1963884); note: nearly all actives have a fitted effect of over 35% in size; for Viability: series mostly up to about 46 µM
# Procedure, shortened: as §1
# [12] = Cellular viability qHTS for adrenocortical cancer (ACC) cell line SW-13 (AID 1963989); conditions: SW-13 ACC cells viability, CellTiter-Glo, 48 h; activity (max response): stronger effect = lower value; note: nearly all actives have a fitted effect of over 65% in size;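 for activity (max response): cells grown in serum-free medium with ITS supplement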
# Procedure, shortened: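 48 h treatment, SW-13 in ITS/DMEM serum-free; doses up to 46 uM; readout CellTiter-Glo luminescence; curve fit four-parameter logistic.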
# [13] = Cellular viability qHTS for adrenocortical cancer (ACC) cell line NCI-H295R (AID 1963990); note: nearly all actives have a fitted effect of over 60% in size
# Procedure, shortened: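 Compound titrations (up to 46 uM final) are applied to NCI-H295R cultures for 48 h at 37C. Viable cell number is estimated by CellTiter-Glo signal, normalised to DMSO and doxorubicin controls.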
# Potency is the fitted concentration of half-maximal effect.
Structure (SMILES),Potency [1],Potency [2],Potency [3],Potency [4],Potency [5],Potency [6],Potency [7],Potency [8],Potency [9],Potency [10],Potency [11],activity (max response) [12],Potency [12],Potency [13]
Fc1ccc(Cl)cc1-c1nc(Nc2ccncc2)c2nccnc2n1,inactive and 18.6 µM (active),inactive,inactive,inactive,inactive,inactive,inactive,inactive,inactive,inactive,inactive,-19.5% (inactive),–,–
COc1ccccc1OCCNCC(O)COc1cccc2[nH]c3ccccc3c12 (configuration not stated),13300 nM (active),11.9 µM (active),inactive,inactive,inactive,inactive,inactive,inactive,inactive,inactive,inactive,–,–,–
CC(C)C[C@H](NC(=O)[C@H](Cc1ccccc1)NC(=O)c1cnccn1)B(O)O,13.2 nM (active),9.4 nM (active) and 11.8 nM (active),46.9 nM (active),46.9 nM (active),46.9 nM (active),37.2 nM (active),37.2 nM (active),37.2 nM (active),20.9 nM (active),18.7 nM (active),16.6 nM (active),–,20.6 nM (active) and 79.4 nM (active),8.2 nM (active) and 35.5 nM (active)
Cc1nc(-c2ccc(OCC(C)C)c(C#N)c2)sc1C(=O)O,inactive,inactive,inactive,inactive,inactive,inactive,inactive,inactive,inactive,inactive,inactive,5.55% (inactive) and 8.19% (inactive),–,inactive
N#Cc1c(O)c2c(-c3ccc(-c4ccccc4O)cc3)csc2[nH]c1=O,inactive,inactive,inactive,inactive,inactive,inactive,inactive,inactive,inactive,inactive,inactive,4.91% (inactive),–,inactive
Oc1cc2c(cc1O)C1c3ccc(O)c(O)c3OCC1(O)C2 (configuration not stated),16600 nM (active),14.8 µM (active),inactive,inactive,inactive,inactive,inactive,inactive,inactive,inactive,inactive,-7.46% (inactive),–,inactive
C[N+]1(C)[C@@H]2C[C@@H](OC(=O)C(O)(c3cccs3)c3cccs3)C[C@H]1[C@@H]1O[C@@H]12,inactive,inactive,inactive,inactive,inactive,inactive,inactive,inactive,inactive,inactive,inactive,–,–,–
CCOC(=O)C1=C(O)C(=O)N(Cc2ccccc2)C1,inactive,inactive,inactive,inactive,inactive,inactive,inactive,inactive,inactive,inactive,inactive,4.18% (inactive),–,inactive
COc1cc([C@@H]2c3cc4c(cc3[C@@H](O[C@@H]3O[C@@H]5CO[C@@H](C)O[C@@H]5[C@H](O)[C@@H]3O)[C@H]3COC(=O)[C@H]23)OCO4)cc(OC)c1O,590 nM (active),0.525 µM (active),2090 nM (active),2350 nM (active),1870 nM (active),935 nM (active),833 nM (active),662 nM (active),526 nM (active),132 nM (active),166 nM (active),–,11.2 µM (active),20 µM (active)
CN(C)c1ccc(C(=C2C=CC(=[N+](C)C)C=C2)c2ccc(N(C)C)cc2)cc1,332 nM (active),0.372 µM (active),148 nM (active),132 nM (active),118 nM (active),264 nM (active),132 nM (active),118 nM (active),118 nM (active),105 nM (active),93.5 nM (active),–,651 nM (active) and 1.58 µM (active),920 nM (active) and 2.82 µM (active)
C=CC(=O)Nc1cc2c(Nc3ccc(F)c(Cl)c3)ncnc2cc1C#CC(C)(C)N1CCN(C)CC1,590 nM (active),0.517 µM (active),9350 nM (active),5260 nM (active),5260 nM (active),5260 nM (active),5260 nM (active),5900 nM (active),2960 nM (active),2960 nM (active),3320 nM (active),–,3.16 µM (active),–
C[C@H](NC(=O)Cc1cc(F)cc(F)c1)C(=O)N[C@H](C(=O)OC(C)(C)C)c1ccccc1,inactive,14.8 µM (active),inactive,inactive,inactive,inactive,inactive,inactive,inactive,inactive,inactive,3.52% (inactive),–,–
COc1ccc(C[C@@H](C)[C@@H](C)Cc2ccc(OC)c(OC)c2)cc1OC,6610 nM (active),11.8 µM (active),2350 nM (active),2640 nM (active),833 nM (active),2350 nM (active),2350 nM (active),2350 nM (active),2640 nM (active),2640 nM (active),2640 nM (active),-32.2% (inactive),–,inactive

# Reference: PubChem BioAssay (NCATS)
